Many of the other results were omitted from the sample, so hits are more common in it than they were.
FECH block – inhibitors of human ferrochelatase, primary screen, biochemical, purified FECH, Ni-mesoporphyrin absorbance; Ferrochelatase, mitochondrial (Homo sapiens), P22830; Ni-mesoporphyrin absorbance 550 nm; calls only at 10 µM (by protocol); hit rate 3.3% among 20,000; AID 1671448, 2021;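 active = enzyme reaction rate more than 3 SD below the solvent-only control wells on the same plate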;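 also: lower slope than DMSO wells means FECH inhibition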
Target sequence (P22830 whole entry, looked up): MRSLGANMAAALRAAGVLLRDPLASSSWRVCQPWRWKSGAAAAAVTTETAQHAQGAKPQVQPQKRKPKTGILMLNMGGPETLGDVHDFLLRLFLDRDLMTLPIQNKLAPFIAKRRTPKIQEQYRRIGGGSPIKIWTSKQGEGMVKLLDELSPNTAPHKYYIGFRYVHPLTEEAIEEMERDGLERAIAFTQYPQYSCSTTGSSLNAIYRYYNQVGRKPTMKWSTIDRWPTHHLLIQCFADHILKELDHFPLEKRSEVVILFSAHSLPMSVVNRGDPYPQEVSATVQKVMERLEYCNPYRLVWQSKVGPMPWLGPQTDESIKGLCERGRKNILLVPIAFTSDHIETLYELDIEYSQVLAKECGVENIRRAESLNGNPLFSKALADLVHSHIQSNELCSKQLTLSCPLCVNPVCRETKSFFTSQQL
Starred values were filed as active, the others as inactive.

Results for CCc1c(C)nc2ncnn2c1Sc1ccc(NC(=O)NCCc2ccccc2)cc1 ?
FECH block: active

What do the screens show for `Cc1cc(C)cc(C(=O)Nc2cc(C)nn2-c2ncnc3c2cnn3-c2ccc(Cl)cc2)c1`?
FECH block: inactive

Results for CCC(CC)C(=O)Nc1cc(C)nn1-c1ncnc2c1cnn2-c1cccc(Cl)c1 ?
FECH block: active

How did COc1cccc(-c2noc(-c3ccc(-c4cccc(O)c4)nc3)n2)c1OC do in these assays?
FECH block: inactive

Results for Cc1cc(C)n2nc(N(Cc3ccccc3C)S(=O)(=O)c3ccccc3)nc2n1 ?
FECH block: inactive

Results for O=C1CN(Cc2cccc(C(F)(F)F)c2)S(=O)(=O)c2ccccc2N1Cc1ccccc1 ?
FECH block: inactive

How did CCc1c(C)nc2ncnn2c1Sc1ccccc1NC(=O)c1ccc(OC)cc1 do in these assays?
FECH block: inactive

Results for CN(C)CC(=O)Nc1ccc(C(=O)Nc2cnc3n2CCCC3)cc1 ?
FECH block: inactive

Results for CCn1cnc(NC(=O)NCc2ccccc2-n2ccnc2)n1 ?
FECH block: inactive

How did Cc1ccc(CN2CCCN(CC(=O)N3CCCC(C)C3)S2(=O)=O)cc1 (stereo not drawn) do in these assays?
FECH block: inactive

How did NC(=O)[C@@H]1CCCN1Cc1cccc(C(=O)Nc2ccnn2C2CCCC2)c1 do in these assays?
FECH block: inactive

What do the screens show for `Cc1cccnc1CN1C[C@H]2OC(=O)N(CCc3cccc(Cl)c3)[C@H]2C1`?
FECH block: inactive

Results for Cc1cccc(NC(=O)N2CCC(n3cnc4cccnc43)CC2)c1 ?
FECH block: inactive

Results for Cc1ccccc1NC(=O)N1CCC(n2cnc3cccnc32)CC1 ?
FECH block: inactive

What do the screens show for `Cc1ccccc1NCc1cc(=O)n2[nH]c(-c3ccccc3C)nc2n1`?
FECH block: active

Results for CC(C)c1ccc2c(c1)-c1ccccc1S(=O)(=O)N2CC(=O)NCc1ccccn1 ?
FECH block: active

What do the screens show for `CCc1cccc(C)c1NC(=O)c1nc2ccccc2n(C)c1=O`?
FECH block: inactive

What do the screens show for `COCCNC(=O)C1(C)Cn2c(cc3ccsc32)C(=O)N1c1ccccc1C` (stereo not drawn)?
FECH block: inactive

What do the screens show for `Cc1ccc(-c2nc3cccnc3n2CCNS(=O)(=O)Cc2ccccc2)cc1`?
FECH block: active

Results for COc1ccc(Cn2c(CNC(=O)c3ccc(OC)c(OC)c3)nc3cccnc32)cc1 ?
FECH block: inactive

Results for COc1ccc(C(=O)Nc2ccc(C)c(OCc3cc(=O)n4cccc(C)c4n3)c2)cc1 ?
FECH block: inactive

How did Cc1ccc(C2=CC(c3ccc(F)cc3)n3nc(NS(=O)(=O)c4ccccc4)nc3N2)cc1 (stereo not drawn) do in these assays?
FECH block: inactive

What do the screens show for `COc1cccc(N2CCN(C(=O)c3nc4ccccc4n(C)c3=O)CC2)c1`?
FECH block: active

How did Cc1c(C(=O)N2CCOC(C(F)(F)F)C2)cnc2cc(=O)[nH]n12 (stereo not drawn) do in these assays?
FECH block: inactive

How did Cc1cc(C)c(CN2CCCN(Cc3ccccc3)S2(=O)=O)c(C)c1 do in these assays?
FECH block: active

Results for COc1ccccc1-c1nc(CSc2nc(C)c(Cc3ccccc3)c(=O)[nH]2)c(C)o1 ?
FECH block: inactive

Results for CC(=O)N1c2ccc(S(=O)(=O)N3CCOCC3)cc2CC1C(=O)N1CCOCC1 (stereo not drawn) ?
FECH block: inactive

Results for CCc1ccccc1NC(=O)N1CCC(n2cnc3cccnc32)CC1 ?
FECH block: inactive

Results for CCc1nc2nc(C)c(NC(=O)Nc3cccc(Cl)c3)c(=O)n2[nH]1 ?
FECH block: inactive

What do the screens show for `O=c1cc(CNc2cccc(C(F)(F)F)c2)nc2nc(NCc3ccc(F)cc3)[nH]n12`?
FECH block: inactive

What do the screens show for `CC(C)NC(=O)c1ccccc1NC(=O)CN1c2ccc(C(C)C)cc2-c2ccccc2S1(=O)=O`?
FECH block: inactive

Results for Cc1cccc(CN2CCN(CC(=O)Nc3ccc(C)c(C)c3)S2(=O)=O)c1 ?
FECH block: active

How did Cc1ccc(CNC(=O)CN2C(=O)C3CCCCN3C(=O)c3ccccc32)cc1 (stereo not drawn) do in these assays?
FECH block: inactive

What do the screens show for `COc1ccccc1NC(=O)Nc1nc(CC(=O)Nc2c(C)cc(C)cc2C)cs1`?
FECH block: inactive

Results for O=c1[nH]nc(C(O)c2ccccc2)n1CC1CCCCC1 (stereo not drawn) ?
FECH block: inactive

Results for Cc1ccccc1Nc1nc(NCCC2=CCCCC2)nc2c1cnn2-c1ccccc1 ?
FECH block: inactive

What do the screens show for `Cc1ccc(-c2cc(N3CCN(S(=O)(=O)c4ccc(CC(C)C)cc4)CC3)ncn2)cc1`?
FECH block: inactive

How did CN1CCN(c2nc(Nc3ccc(Cl)cc3)c3cnn(-c4ccccc4)c3n2)CC1 do in these assays?
FECH block: active

How did Cc1cccc(CN2CCN(CC(=O)NCc3ccccc3)S2(=O)=O)c1 do in these assays?
FECH block: inactive

Results for CCc1c(C)nc2ncnn2c1Sc1ccc(NC(=O)Nc2ccccc2OC)cc1 ?
FECH block: inactive

What do the screens show for `Cc1cccc(N2CCN(c3ncc(NS(=O)(=O)c4cc(F)ccc4C)cc3C(=O)O)CC2C)c1` (stereo not drawn)?
FECH block: active

What do the screens show for `Cc1ccc(C2=CC(c3ccc(F)cc3)n3nc(NS(C)(=O)=O)nc3N2)cc1` (stereo not drawn)?
FECH block: inactive

What do the screens show for `CC(C)C(=O)Nc1nc2n(n1)C(c1ccc(Cl)cc1)C=C(c1ccccc1)N2` (stereo not drawn)?
FECH block: inactive

What do the screens show for `CCc1c(C)nc2ncnn2c1Sc1ccc(NC(=O)Nc2cc(OC)cc(OC)c2)cc1`?
FECH block: inactive

Results for COc1ccc(C(=O)Nc2nc3n(n2)C(c2c(F)cccc2Cl)C=C(c2ccccc2)N3)cc1 (stereo not drawn) ?
FECH block: inactive

How did Cc1ccc(Cn2c(CCNC(=O)Nc3ccc(F)c(Cl)c3)nc3cccnc32)cc1 do in these assays?
FECH block: inactive

Results for CCc1ccccc1NCc1cc(=O)n2[nH]c(-c3ccccc3C)nc2n1 ?
FECH block: inactive

How did CCOc1ccc(S(=O)(=O)NCc2nc3cccnc3n2Cc2ccccc2OC)cc1 do in these assays?
FECH block: inactive

What do the screens show for `COc1ccccc1C(=O)Nc1cccc(OCc2cc(=O)n3ccc(C)cc3n2)c1`?
FECH block: active

What do the screens show for `Cc1cccc(-c2nc3nc(CN4CCN(c5ccccc5)CC4)cc(=O)n3[nH]2)c1`?
FECH block: inactive

How did CCc1ccc(Cn2c(CNS(=O)(=O)c3ccc(CC)cc3)nc3cccnc32)cc1 do in these assays?
FECH block: inactive

Results for COc1ccc(NC(=O)CN2CCN(Cc3cccc(C)c3)S2(=O)=O)cc1 ?
FECH block: active

Results for CSc1ccc(CNC(=O)COc2cc(C)nc(-c3ccc(C)cc3)n2)cc1 ?
FECH block: inactive

What do the screens show for `CC(C)c1ccc2c(c1)-c1ccccc1S(=O)(=O)N2CC(=O)NCCSC1CCCCC1`?
FECH block: inactive

Results for Cc1ccc(C(=O)Nc2cc(C)nn2-c2ncnc3c2cnn3-c2cccc(C)c2C)cc1 ?
FECH block: active

What do the screens show for `CSc1nc(NC2CCCCC2C)c(C#N)c(-c2ccc(C)cc2)n1` (stereo not drawn)?
FECH block: inactive

What do the screens show for `C/C=C(\C)CN1CCC(OCc2cccnc2)CC1`?
FECH block: inactive

Results for O=c1[nH]nc(Cc2ccc(O)cc2)n1Cc1ccc(Cl)cc1 ?
FECH block: inactive
